Screens (PubChem)
NPC1 prom act: NPC1 promoter activation; Huh7 NPC1 promoter luciferase reporter, 24 h; 320,000 tested, 2.4% active; AID 485313; Potency, µM (highest dose often 9.22 µM), for inactives: at the top dose activation, most hits filed as activators; further: % of control where 0% means no effect; nearly all actives have a fitted effect of over 60% in size
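Readout is luciferase luminescence, reflecting NPC1 promoter activation in stably transfected Huh7 cells after 24 h compound exposure at 37 °C in reduced-serum medium with 10% FBS.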
SMN2 splice enh: enhancers of SMN2 splice variant expression | HEK293 SMN2-luciferase splicing reporter, luminescence, 30-36 h | Potency, µM (highest dose often 46.1 µM), for the others: top-dose activity change, positive = activation, hits mostly activators | 210,000 tested, 2.8% active | AID 1458; further: % of control where 0% means no effect; nearly all actives have a fitted effect of over 55% in size
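HEK293 cells carry an SMN2 […]–luciferase reporter in which exon 7 inclusion puts luciferase in frame. Cells were plated 10-12 h before compound addition, then incubated 30-36 h at 37C. ONE-Glo luminescence was read; sodium butyrate at 4.5 mM final served as control.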
FLuc modulator: firefly luciferase modulation, counter-screen for miR-21 project | P08659 | purified FLuc, Km substrates, luminescence inhibition | Potency, µM (series often up to 57.5 µM), inactives show top-dose activity change, negative = inhibition, hits mostly inhibitors | 360,000 tested, 6.9% active;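 further: plate controls were vehicle for no effect and reference inhibitor for full effect; nearly all actives have a fitted effect of over 55% in size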
Target sequence (P08659 whole entry, looked up): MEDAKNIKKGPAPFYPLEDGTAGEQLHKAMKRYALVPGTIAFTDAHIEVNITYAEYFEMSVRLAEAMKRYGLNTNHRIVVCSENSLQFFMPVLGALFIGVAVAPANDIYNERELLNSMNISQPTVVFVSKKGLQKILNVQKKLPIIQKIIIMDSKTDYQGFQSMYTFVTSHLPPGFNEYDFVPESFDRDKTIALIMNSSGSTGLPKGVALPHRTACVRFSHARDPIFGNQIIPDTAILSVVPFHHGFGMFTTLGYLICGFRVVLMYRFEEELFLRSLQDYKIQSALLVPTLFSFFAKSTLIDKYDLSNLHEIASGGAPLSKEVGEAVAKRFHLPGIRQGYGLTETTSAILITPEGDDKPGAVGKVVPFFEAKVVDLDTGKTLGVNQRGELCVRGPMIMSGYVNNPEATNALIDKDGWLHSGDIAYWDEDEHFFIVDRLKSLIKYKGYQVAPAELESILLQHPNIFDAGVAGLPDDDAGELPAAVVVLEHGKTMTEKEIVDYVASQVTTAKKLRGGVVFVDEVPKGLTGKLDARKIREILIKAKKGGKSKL
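Biochemical qHTS of compounds, final roughly 60 µM downward over six points, against 10 nM purified firefly luciferase using Km concentrations of substrates (10 uM D-luciferin, 10 uM ATP) in Tris acetate pH 7.5 buffer; luminescence output.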
ELG1 genotoxic: induces genotoxicity in HEK293T cells with luciferase-tagged ELG1. HEK293T ELG1-luciferase reporter, luminescence, 16 h. Potency, µM (highest dose often 46 µM), for the others: at the highest dose activity change, positive = activation, hits mostly activators. 330,000 tested, 1.3% active. AID 504466; further: % of control where 0% means no effect; nearly all actives have a fitted effect of over 60% in size
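Luminescence read-out: rising ELG1-luciferase signal, reflecting elevated ELG1 protein under genetic stress, flags genotoxic compounds. Cells were treated for 16 hr at 37 °C before ONE-Glo detection.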
Rab9 promoter act: activators of Rab9 promoter. Huh7 Rab9 promoter-luciferase reporter, luminescence, 24 h. Potency, µM (highest dose often 9.22 µM), without a hit: top-dose activation, negative = inhibition, hits mostly activators. 320,000 tested, 2.8% active. AID 485297; further: % of control where 0% means no effect; nearly all actives have a fitted effect of over 60% in size
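Measured in stably transfected Huh7 cells bearing a Rab9 promoter–luciferase construct: 24 h compound treatment at 37 °C, followed by luminescence detection.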
Luc counter: Kinase-Glo luciferase inhibition (counter-screen) | Q27757 | Kinase-Glo luciferase, ATP luminescence, 8 min | 200,000 tested, 0.28% active | AID 1379 | Potency, µM (doses to about 38.3 µM), for inactives: at the top dose activity change, negative = inhibition, hits mostly inhibitors; further: on the % scale 0 is the no-effect control and ±100 the full control effect; nearly all actives have a fitted effect of over 60% in size
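Compound is pinned into ATP-containing buffer (10 uM ATP, imidazole pH 7.2, 7 mM MgCl2). Kinase-Glo luciferase reagent is then added. Light output is recorded following an 8-min room-temperature incubation.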
Starred values were filed as active, the others as inactive; ? = inconclusive; nt = no result shown; [ ] = remark or other dose. Hits are enriched below; roughly 7.5% of the tested compounds scored in any of these assays. The call rests on the fitted dose curve; in most records, active means well fitted curve in the direction sought with a large enough effect; inconclusive means small, poorly fitted or top-dose-only effect, or another doubt; inactive means no such curve, though single readings can be large; an effect the other way counts as inactive or inconclusive. Potency means the concentration at half of the fitted maximal effect.

SMILES | NPC1 prom act | SMN2 splice enh | FLuc modulator | ELG1 genotoxic | Rab9 promoter act | Luc counter
CCCOc1ccc(Cc2c(O)nc(SC)[nH]c2=O)cc1 | 2% | nt | 0% | -1% | 0% | nt
O=C1/C(=C/Nc2ccc3c(c2)OCO3)CCc2ccccc21 | 0.89µM* | -76% | 0.12µM* | ? | 0.28µM* | 2.8µM*
COc1cccc(C2=NOC(C(=O)NC(C)C)C2)c1 (configuration not stated) | 1% | 1% | -2% | 1% | -4% | 5%
CC(=O)Nc1cccc(NC(=O)c2cccc3cccnc23)c1 | -1% | nt | 13µM* | -4% | 23% | nt
Cc1cc(C)c(S(=O)(=O)Nc2cc(-c3cn4ccccc4n3)ccc2C)cc1C | nt | 6% | ? | nt | nt | nt
NC[C@@H]1O[C@@H](O[C@H]2[C@H](O)[C@H](O[C@@H]3O[C@H](CO)[C@@H](O)[C@H](N)[C@@H]3O)[C@@H](N)C[C@H]2N)[C@H](N)C[C@@H]1O | nt | -29%[20.6 µM] | nt | nt | nt | 2%[17.1 µM]
NC(=O)c1nsc(C(=O)N(CC(=O)NCc2ccccc2)c2ccc(F)cc2)c1N | -1% | nt | -2% | -13% | 0% | nt
O=C(Nc1nc2ccccc2s1)Nc1ccc(F)cc1F | 1µM* | nt | 0.85µM* | 4.1µM* | 1.3µM* | nt
Cc1ccc(/C=C/C(=O)N2CCc3ccccc3C2)cc1 | 24% | 1% | 11µM* | ? | 24% | 15%
COc1ccccc1NC(=O)C1CCN(S(=O)(=O)c2ccc3c(c2)oc(=O)n3C)CC1 | nt | -6% | -6% | nt | nt | nt
CCC1(C)N=C(c2ccc3c(c2)OCO3)CC(c2ccccc2O)N1 (configuration not stated) | 11% | ? | 7.6µM* | 10% | ? | ?
Cc1ccc(C)c(NC(=O)CCc2nc(-c3ccc(C(C)(C)C)cc3)no2)c1 | nt | -9% | 2.1µM* | nt | nt | nt
Nc1c(-c2cccc([N+](=O)[O-])c2)nc2ccccn12 | ? | ? | 17µM* | ? | 3.2µM* | ?
O=C(NCCc1ccccc1)c1ccc([N+](=O)[O-])cc1 | 0.4µM* | 11µM* | 3µM* | ? | 0.45µM* | -3%
Clc1ncccc1-c1nnn(-c2ccccc2Br)n1 | 23% | nt | 17µM* | ? | 25% | nt
Cc1ccc(-n2ncc3c(Nc4ccc5c(c4)OCCO5)ncnc32)cc1Cl | nt | nt | -18% | nt | nt | nt
O=C(Oc1ccc(Cl)cc1)c1ccc2nccnc2c1 | -2% | 1% | 3.8µM* | 3% | 0% | 10%
Cn1cc(/C=C2\SC(=O)N(c3ccccc3)C2=O)c2ccccc21 | 3.5µM* | ? | -7% | ? | 4µM* | -1%
NS(=O)(=O)c1ccc(CCNC(=O)Cn2c(=O)c3cccn3c3ccc(F)cc32)cc1 | nt | nt | 3% | nt | nt | nt
Oc1ccc(-c2csc(-c3cccnc3)n2)c(O)c1 | ? | ? | 3µM* | ? | ? | -1%
CCC(=O)Nc1ccccc1C(=O)OCC(=O)c1ccccc1 | 2.8µM* | 16µM* | 21µM* | ? | 3.5µM* | 4%
Cc1cc(-c2nc3cccnc3s2)ccc1NS(=O)(=O)c1cccs1 | ? | nt | 13µM* | ? | 1.6µM* | nt
O=C1CC(NS(=O)(=O)c2ccc([N+](=O)[O-])cc2)CN1c1cccc(F)c1 (configuration not stated) | -3% | nt | -1% | -1% | -14% | nt
CCOc1cc(/C=N/NC(=O)c2nn(C)cc2Br)ccc1OCc1ccccc1Cl | -1% | -16% | ? | -14% | -1% | 13%
O=C(O)CCCC[C@@H]1SC[C@H]2NC(=O)N[C@@H]12 | nt | nt | nt | nt | nt | 2%
c1ccc(Cn2c(-c3cccs3)nc3nc4ccccc4nc32)cc1 | 16% | -5% | 15µM* | 4% | 4% | -1%
Cc1ccc(C)c(C(=O)COc2ncnc3ccccc23)c1 | 8% | 14% | ? | 2% | 18% | -1%
Cc1ccc(NC(=O)CCSc2nc(-c3ccc4c(c3)OCO4)cc(C(F)(F)F)n2)cc1 | nt | -18% | 0% | nt | nt | nt
Cc1ccc(O)c(N=CC2=C(O)c3ccccc3C2=O)c1 | ? | 25% | 6.7µM* | ? | ? | -10%
